Measurements: ChEMBL document CHEMBL1961873, “Compounds: GSK PKIS; Assays: Nanosyn kinase panel” (2012)
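Note: each value is a mean of the inhibition readings.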

The molecules below were run against Non-receptor tyrosine-protein kinase TYK2 (Homo sapiens) (UniProt P29597). Settings: at 0.1 µM.
Chain of Non-receptor tyrosine-protein kinase TYK2 (Homo sapiens) (P29597 whole entry): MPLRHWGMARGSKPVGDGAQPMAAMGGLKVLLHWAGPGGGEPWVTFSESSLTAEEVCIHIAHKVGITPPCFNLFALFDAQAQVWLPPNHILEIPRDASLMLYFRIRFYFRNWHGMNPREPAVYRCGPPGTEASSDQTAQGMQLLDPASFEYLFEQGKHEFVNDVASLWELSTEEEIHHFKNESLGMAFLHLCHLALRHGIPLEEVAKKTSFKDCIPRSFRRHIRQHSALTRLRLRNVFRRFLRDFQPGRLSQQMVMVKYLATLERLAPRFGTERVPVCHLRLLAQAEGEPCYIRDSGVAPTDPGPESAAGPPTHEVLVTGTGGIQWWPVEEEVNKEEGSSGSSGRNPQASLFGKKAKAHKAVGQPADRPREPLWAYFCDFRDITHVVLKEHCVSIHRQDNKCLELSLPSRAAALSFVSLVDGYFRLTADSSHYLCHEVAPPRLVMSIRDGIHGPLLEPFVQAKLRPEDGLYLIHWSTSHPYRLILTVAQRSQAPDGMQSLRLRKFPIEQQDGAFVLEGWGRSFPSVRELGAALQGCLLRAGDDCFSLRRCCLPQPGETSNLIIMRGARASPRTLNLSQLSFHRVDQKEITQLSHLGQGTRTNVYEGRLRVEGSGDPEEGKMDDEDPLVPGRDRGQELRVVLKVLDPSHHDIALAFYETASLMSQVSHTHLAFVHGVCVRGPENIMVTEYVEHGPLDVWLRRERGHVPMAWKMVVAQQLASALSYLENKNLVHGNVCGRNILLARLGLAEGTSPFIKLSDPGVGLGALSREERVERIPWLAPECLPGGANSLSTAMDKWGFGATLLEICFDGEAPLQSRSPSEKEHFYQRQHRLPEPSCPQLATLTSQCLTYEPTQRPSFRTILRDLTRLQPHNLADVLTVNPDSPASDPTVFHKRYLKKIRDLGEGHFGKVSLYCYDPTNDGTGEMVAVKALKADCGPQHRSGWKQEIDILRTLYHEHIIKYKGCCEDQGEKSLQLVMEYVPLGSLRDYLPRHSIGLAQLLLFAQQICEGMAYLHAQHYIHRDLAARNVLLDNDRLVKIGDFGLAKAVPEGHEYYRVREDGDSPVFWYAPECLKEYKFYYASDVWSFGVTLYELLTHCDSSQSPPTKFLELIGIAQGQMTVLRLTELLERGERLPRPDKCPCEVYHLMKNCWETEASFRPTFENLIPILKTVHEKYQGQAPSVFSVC
In the case of `O=C1Nc2ccc(I)cc2C1=Cc1cc(Br)c(O)c(Br)c1`, the inhibition is reported as -1.21%.
`CCS(=O)(=O)c1ccc(OC)c(Nc2ncc(-c3cccc(-c4ccccc4F)c3)o2)c1` showed an inhibition of 1.51%.
Work on `COc1ccc(-c2ccc3c(NC(=O)C4CC4)n[nH]c3n2)cc1` yielded an inhibition of 0.27%.
`CCc1ccc(Oc2nccc(-c3c(-c4ccc(F)cc4)ncn3C3CCNCC3)n2)cc1` was tested, and the inhibition was 1.68%.
In the case of `NCc1ccc(-n2c(-c3nonc3N)nc3cnccc32)cc1`, the inhibition is reported as -7.21%.
In the case of `CN1CCN(CCCNc2nc3ccc(Oc4ccc(NC(=O)Nc5cc(C(F)(F)F)ccc5F)cc4)cc3[nH]2)CC1`, the inhibition is reported as -2.82%.
Work on `NS(=O)(=O)c1ccc(Nc2cc(-c3ccc(O)c(F)c3)n[nH]2)cc1` yielded an inhibition of 0.21%.
`NS(=O)(=O)c1ccc(N/N=C2\C(=O)Nc3ccc(-c4cnco4)cc32)cc1` gave an inhibition of -0.2%.
`CCc1cccc(CC)c1/C=C/c1cncc(C(=O)NC)c1` gave an inhibition of -7.46%.
In the case of `FC(F)(F)c1cccc(Nc2nccc(-c3cnn4nc(-c5ccccc5)ccc34)n2)c1`, the inhibition is reported as -2.57%.
Work on `COc1ccc2cc(-c3c(-c4ccncc4)nc(-c4ccc([S+](C)[O-])cc4C)n3C)ccc2c1` (stereo unspecified) yielded an inhibition of -1.86%.
For `CCS(=O)(=O)c1ccc(OC)c(Nc2ncc(-c3ccccc3Cl)o2)c1`, the inhibition was -3.24%.
`C[C@@H](Oc1cc(-n2cnc3ccc(OCC4CCN(C)CC4)cc32)sc1C(N)=O)c1ccccc1Cl` was tested, and the inhibition was -2.69%.
For `C[C@@H](Oc1cc(-n2cnc3ccc(OC4CCN(C)CC4)cc32)sc1C(N)=O)c1ccccc1Cl`, the inhibition was -3.41%.
`CCN(CC)Cc1ccc(Nc2nccc(-c3cnn4ncccc34)n2)cc1` gave an inhibition of -7.84%.
For `Fc1ccc(-c2ncn(CCCN3CCOCC3)c2-c2ccncc2)cc1`, the inhibition was 1.6%.
